Source: PubChem BioAssay AID1159580 (chemical genetic matrix, 2015)
Screen size: about 5,500 compounds; about 2,000 (36%) were called active. About 18% were inconclusive and are not listed. This is one part of the list. A number with no mark means an inactive call. Cut-off read from the data, not from the text of the source: active = normalized growth mostly below about 0.91 (no sharp cut-off); inconclusive = no clear call, values can overlap the other calls; inactive = mostly above about 0.92.

Assay: chemical genetic growth profiling, strain panel (AID 1159580);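 note: tested at 20 µM; growth read once vehicle control cultures reached saturation at 30 °C; 1 = growth at the plate median or of vehicle wells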
Settings: growth OD
[1] = S. cerevisiae deletion strains, locus YDR150W, strain NUM1, stronger effect = lower value
[2] = S. cerevisiae deletion strains, locus YMR263W, strain SAP30, stronger effect = lower value
[3] = S. cerevisiae deletion strains, locus YMR307W, strain GAS1, stronger effect = lower value
[4] = S. cerevisiae deletion strains, locus YNL322C, strain KRE1, stronger effect = lower value
[5] = S. cerevisiae deletion strains, locus YAL013W, strain DEP1, stronger effect = lower value
[6] = S. cerevisiae deletion strains, locus YBR229C, strain ROT2, stronger effect = lower value
[7] = S. cerevisiae deletion strains, locus YCL061C, strain MRC1, stronger effect = lower value
[8] = S. cerevisiae deletion strains, locus YDL101C, strain DUN1, stronger effect = lower value
[9] = S. cerevisiae deletion strains, locus YEL061C, strain CIN8, stronger effect = lower value
[10] = S. cerevisiae deletion strains, locus YGR078C, strain PAC10, stronger effect = lower value
[11] = S. cerevisiae deletion strains, locus YHR030C, strain SLT2, stronger effect = lower value
[12] = S. cerevisiae deletion strains, locus YHR087W, strain rtc3, stronger effect = lower value
[13] = S. cerevisiae deletion strains, locus YJR043C, strain POL32, stronger effect = lower value
[14] = S. cerevisiae deletion strains, locus YJR075W, strain HOC1, stronger effect = lower value
[15] = S. cerevisiae deletion strains, locus YKL190W, strain CNB1, stronger effect = lower value
[16] = S. cerevisiae deletion strains, locus YLR039C, strain RIC1, stronger effect = lower value
[17] = S. cerevisiae deletion strains, locus YLR058C, strain SHM2 (second series), stronger effect = lower value
[18] = S. cerevisiae deletion strains, locus YLR085C, strain ARP6, stronger effect = lower value
[19] = S. cerevisiae deletion strains, locus YLR262C, strain YPT6, stronger effect = lower value
[20] = S. cerevisiae deletion strains, locus YML094W, strain GIM5, stronger effect = lower value
[21] = S. cerevisiae deletion strains, locus YMR219W, strain ESC1, stronger effect = lower value
[22] = S. cerevisiae deletion strains, locus YNL153C, strain GIM3, stronger effect = lower value
[23] = S. cerevisiae deletion strains, locus YNL298W, strain CLA4 (second series), stronger effect = lower value
[24] = S. cerevisiae deletion strains, locus YNR030W, strain Alg12, stronger effect = lower value
[25] = S. cerevisiae deletion strains, locus YOL006C, strain TOP1, stronger effect = lower value
[26] = S. cerevisiae deletion strains, locus YPL055C, strain LGE1, stronger effect = lower value
[27] = S. cerevisiae deletion strains, locus YPL241C, strain CIN2, stronger effect = lower value
[28] = S. cerevisiae deletion strains, locus YPR135W, strain CTF4, stronger effect = lower value
[29] = S. cerevisiae deletion strains, locus YHR079C, strain IRE1, stronger effect = lower value
[30] = S. cerevisiae deletion strains, locus YJL095W, strain BCK1, stronger effect = lower value
[31] = S. cerevisiae deletion strains, locus YJR066W, strain TOR1, stronger effect = lower value
[32] = S. cerevisiae deletion strains, locus YLR113W, strain HOG1, stronger effect = lower value
[33] = S. cerevisiae deletion strains, locus YNL183C, strain NPR1, stronger effect = lower value
[34] = S. cerevisiae deletion strains, locus YOR231W, strain MKK1, stronger effect = lower value
[35] = S. cerevisiae deletion strains, locus YPL256C, strain CLN2, stronger effect = lower value

Structure (SMILES): CC(C)(C)c1cc(/C=C(\C#N)C(N)=S)cc(C(C)(C)C)c1O
- normalized growth (S. cerevisiae deletion strains, locus YAL040C, strain CLN3, stronger effect = lower value): 0.912
- normalized growth (S. cerevisiae deletion strains, locus YCL061C, strain MRC1 (second series), stronger effect = lower value): 1.01
- normalized growth [1]: 1
- normalized growth (S. cerevisiae deletion strains, locus YDR363W, strain ESC2, stronger effect = lower value): 1.04
- normalized growth (S. cerevisiae deletion strains, locus YER002W, strain NOP16, stronger effect = lower value): 0.997
- normalized growth [2]: 1.01
- normalized growth [3]: 1.01
- normalized growth (S. cerevisiae deletion strains, locus YNL175C, strain NOP13, stronger effect = lower value): 1.02
- normalized growth (S. cerevisiae deletion strains, locus YNL197C, strain WHI3, stronger effect = lower value): 0.913
- normalized growth (S. cerevisiae deletion strains, locus YNL224C, strain SQS1, stronger effect = lower value): 0.929
- normalized growth [4]: 1.02
- normalized growth (S. cerevisiae deletion strains, locus YOR083W, strain WHI5 (second series), stronger effect = lower value): 0.832 (active)

Structure (SMILES): O=C1c2ccccc2C(=O)N1CNc1ccc(N2CCOCC2)cc1
- normalized growth [5]: 1
- normalized growth [6]: 1
- normalized growth [7]: 0.999
- normalized growth [8]: 1.01
- normalized growth [1]: 0.901
- normalized growth [9]: 0.986
- normalized growth [10]: 1
- normalized growth [11]: 0.976
- normalized growth [12]: 1.02
- normalized growth [13]: 1
- normalized growth [14]: 1.01
- normalized growth [15]: 0.994
- normalized growth [16]: 1.02
- normalized growth [17]: 0.997
- normalized growth [18]: 0.977
- normalized growth [19]: 1.01
- normalized growth [20]: 1.02
- normalized growth [21]: 1
- normalized growth [2]: 0.993
- normalized growth [3]: 1.01
- normalized growth [22]: 1.01
- normalized growth [23]: 1.02
- normalized growth [4]: 0.977
- normalized growth [24]: 0.994
- normalized growth [25]: 0.997
- normalized growth [26]: 0.861
- normalized growth [27]: 1.01
- normalized growth [28]: 1.09
- normalized growth (S. cerevisiae strains, strain wild type, stronger effect = lower value): 1.02

Structure (SMILES): OC[C@H]1O[C@H](O[C@]2(CCl)O[C@H](CCl)[C@@H](O)[C@@H]2O)[C@H](O)[C@@H](O)[C@H]1Cl
- normalized growth [11]: 1.04
- normalized growth [29]: 0.979
- normalized growth [30]: 0.996
- normalized growth [31]: 0.952
- normalized growth [32]: 0.977
- normalized growth [33]: 0.895
- normalized growth [34]: 0.972
- normalized growth [35]: 0.984

Structure (SMILES): FC(F)(F)c1ccc(Cl)c(NC(=S)NN=C2CCCCCC2)c1
- normalized growth [5]: 0.989
- normalized growth [6]: 0.977
- normalized growth [7]: 1.01
- normalized growth [8]: 1.07
- normalized growth [1]: 1.04
- normalized growth [9]: 0.89 (active)
- normalized growth [10]: 0.996
- normalized growth (S. cerevisiae deletion strains, locus YGR229C, strain SMI1, stronger effect = lower value): 0.948
- normalized growth [11]: 0.924
- normalized growth [12]: 0.956
- normalized growth [13]: 1.03
- normalized growth [14]: 1.02
- normalized growth [15]: 0.891 (active)
- normalized growth [16]: 0.783 (active)
- normalized growth [17]: 0.99
- normalized growth [18]: 0.741 (active)
- normalized growth [19]: 0.883
- normalized growth [20]: 0.912
- normalized growth [21]: 0.984
- normalized growth [2]: 0.996
- normalized growth [22]: 1.02
- normalized growth [23]: 0.813 (active)
- normalized growth [4]: 0.989
- normalized growth [24]: 0.895
- normalized growth [25]: 0.61 (active)
- normalized growth [26]: 0.949
- normalized growth [27]: 0.969
- normalized growth [28]: 1

Structure (SMILES): FC(F)(F)c1ccc(N2CCc3ccccc3C2)c(NC(=S)Nc2cc(Cl)cc(Cl)c2)c1
- normalized growth (S. cerevisiae deletion strains, locus YAR019C, strain CDC15, stronger effect = lower value): 0.972
- normalized growth (S. cerevisiae deletion strains, locus YBL105C, strain PKC1, stronger effect = lower value): 0.981
- normalized growth (S. cerevisiae deletion strains, locus YBR135W, strain CKS1, stronger effect = lower value): 0.978
- normalized growth (S. cerevisiae deletion strains, locus YBR136W, strain MEC1, stronger effect = lower value): 0.997
- normalized growth (S. cerevisiae deletion strains, locus YBR160W, strain CDC28, stronger effect = lower value): 0.989
- normalized growth (S. cerevisiae deletion strains, locus YDL017W, strain CDC7, stronger effect = lower value): 0.982
- normalized growth (S. cerevisiae deletion strains, locus YDL028C, strain MPS1, stronger effect = lower value): 0.987
- normalized growth [8]: 0.978
- normalized growth (S. cerevisiae deletion strains, locus YDL108W, strain KIN28, stronger effect = lower value): 0.998
- normalized growth (S. cerevisiae deletion strains, locus YDL132W, strain cdc53, stronger effect = lower value): 0.985
- normalized growth (S. cerevisiae deletion strains, locus YDL214C, strain PRR2, stronger effect = lower value): 0.924
- normalized growth (S. cerevisiae deletion strains, locus YDR052C, strain DBF4, stronger effect = lower value): 0.98
- normalized growth (S. cerevisiae deletion strains, locus YDR054C, strain cdc34, stronger effect = lower value): 0.969
- normalized growth (S. cerevisiae deletion strains, locus YDR226W, strain ADK1, stronger effect = lower value): 0.99
- normalized growth (S. cerevisiae deletion strains, locus YDR477W, strain SNF1, stronger effect = lower value): 0.937
- normalized growth (S. cerevisiae deletion strains, locus YER123W, strain YCK3, stronger effect = lower value): 0.908
- normalized growth (S. cerevisiae deletion strains, locus YER133W, strain GLC7, stronger effect = lower value): 0.939
- normalized growth (S. cerevisiae deletion strains, locus YFL009W, strain cdc4, stronger effect = lower value): 0.983
- normalized growth (S. cerevisiae deletion strains, locus YFL029C, strain CAK1, stronger effect = lower value): 0.975
- normalized growth (S. cerevisiae deletion strains, locus YFR003C, strain YPI1, stronger effect = lower value): 0.993
- normalized growth (S. cerevisiae deletion strains, locus YFR019W, strain FAB1, stronger effect = lower value): 0.957
- normalized growth (S. cerevisiae deletion strains, locus YFR028C, strain CDC14, stronger effect = lower value): 0.971
- normalized growth (S. cerevisiae deletion strains, locus YGR040W, strain KSS1, stronger effect = lower value): 0.939
- normalized growth (S. cerevisiae deletion strains, locus YGR052W, strain FMP48, stronger effect = lower value): 1.01
- normalized growth (S. cerevisiae deletion strains, locus YGR092W, strain DBF2, stronger effect = lower value): 0.869
- normalized growth [11]: 1.15
- normalized growth [29]: 1.06
- normalized growth (S. cerevisiae deletion strains, locus YHR082C, strain KSP1, stronger effect = lower value): 1
- normalized growth (S. cerevisiae deletion strains, locus YHR205W, strain SCH9, stronger effect = lower value): 0.962
- normalized growth (S. cerevisiae deletion strains, locus YIL147C, strain SLN1, stronger effect = lower value): 0.993
- normalized growth [30]: 1.02
- normalized growth (S. cerevisiae deletion strains, locus YJL128C, strain PBS2, stronger effect = lower value): 0.968
- normalized growth (S. cerevisiae deletion strains, locus YJL157C, strain FAR1, stronger effect = lower value): 0.908
- normalized growth (S. cerevisiae deletion strains, locus YJR016C, strain ILV3, stronger effect = lower value): 0.985
- normalized growth (S. cerevisiae deletion strains, locus YJR066W, strain TOR1 (second series), stronger effect = lower value): 0.899
- normalized growth [31]: 1.02
- normalized growth (S. cerevisiae deletion strains, locus YKL048C, strain ELM1, stronger effect = lower value): 0.963
- normalized growth (S. cerevisiae deletion strains, locus YKL067W, strain YNK1, stronger effect = lower value): 0.931
- normalized growth (S. cerevisiae deletion strains, locus YKL101W, strain HSL1, stronger effect = lower value): 0.959
- normalized growth (S. cerevisiae deletion strains, locus YKL193C, strain SDS22, stronger effect = lower value): 0.974
- normalized growth (S. cerevisiae deletion strains, locus YKL203C, strain TOR2, stronger effect = lower value): 1.02
- normalized growth [32]: 1.03
- normalized growth (S. cerevisiae deletion strains, locus YLR133W, strain CKI1, stronger effect = lower value): 0.936
- normalized growth (S. cerevisiae deletion strains, locus YLR403W, strain SFP1, stronger effect = lower value): 0.945
- normalized growth (S. cerevisiae deletion strains, locus YML070W, strain DAK1, stronger effect = lower value): 0.938
- normalized growth (S. cerevisiae deletion strains, locus YMR001C, strain CDC5, stronger effect = lower value): 0.969
- normalized growth (S. cerevisiae deletion strains, locus YMR205C, strain PFK2 (second series), stronger effect = lower value): 0.947
- normalized growth (S. cerevisiae deletion strains, locus YMR277W, strain FCP1, stronger effect = lower value): 0.972
- normalized growth (S. cerevisiae deletion strains, locus YNL006W, strain LST8, stronger effect = lower value): 0.984
- normalized growth (S. cerevisiae deletion strains, locus YNL020C, strain ARK1, stronger effect = lower value): 0.934
- normalized growth (S. cerevisiae deletion strains, locus YNL161W, strain CBK1, stronger effect = lower value): 0.978
- normalized growth [33]: 1.03
- normalized growth (S. cerevisiae deletion strains, locus YNL207W, strain RIO2, stronger effect = lower value): 0.979
- normalized growth (S. cerevisiae deletion strains, locus YNL222W, strain SSU72, stronger effect = lower value): 0.979
- normalized growth (S. cerevisiae deletion strains, locus YNL307C, strain MCK1 (second series), stronger effect = lower value): 0.941
- normalized growth (S. cerevisiae deletion strains, locus YOL078W, strain AVO1, stronger effect = lower value): 0.976
- normalized growth (S. cerevisiae deletion strains, locus YOL136C, strain PFK27, stronger effect = lower value): 0.956
- normalized growth (S. cerevisiae deletion strains, locus YOR061W, strain CKA2, stronger effect = lower value): 0.908
- normalized growth (S. cerevisiae deletion strains, locus YOR119C, strain RIO1, stronger effect = lower value): 0.98
- normalized growth [34]: 1.01
- normalized growth (S. cerevisiae deletion strains, locus YOR329C, strain SCD5, stronger effect = lower value): 0.985
- normalized growth (S. cerevisiae deletion strains, locus YPL031C, strain PHO85, stronger effect = lower value): 0.929
- normalized growth (S. cerevisiae deletion strains, locus YPL153C, strain RAD53, stronger effect = lower value): 0.931
- normalized growth (S. cerevisiae deletion strains, locus YPL204W, strain HRR25, stronger effect = lower value): 0.939
- normalized growth (S. cerevisiae deletion strains, locus YPL209C, strain IPL1, stronger effect = lower value): 0.982
- normalized growth [35]: 1.07
- normalized growth (S. cerevisiae deletion strains, locus YPR025C, strain CCL1, stronger effect = lower value): 0.967
- normalized growth (S. cerevisiae deletion strains, locus YPR106W, strain ISR1, stronger effect = lower value): 0.982
- normalized growth (S. cerevisiae deletion strains, locus YPR111W, strain DBF20, stronger effect = lower value): 0.985
- normalized growth (S. cerevisiae deletion strains, strain NNK1, stronger effect = lower value): 0.991
- normalized growth (S. cerevisiae deletion strains, strain TSCII, stronger effect = lower value): 0.972
